# Source: ChEMBL document CHEMBL1961873, “Compounds: GSK PKIS; Assays: Nanosyn kinase panel” (2012)
# Tests used:
# [1] = target: T1, Inhibitor of nuclear factor kappa-B kinase subunit epsilon (Homo sapiens) (UniProt Q14164); details: at 1 µM;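 also: reported values are averaged percent inhibition figures against human IKKε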
# T1 sequence (whole entry): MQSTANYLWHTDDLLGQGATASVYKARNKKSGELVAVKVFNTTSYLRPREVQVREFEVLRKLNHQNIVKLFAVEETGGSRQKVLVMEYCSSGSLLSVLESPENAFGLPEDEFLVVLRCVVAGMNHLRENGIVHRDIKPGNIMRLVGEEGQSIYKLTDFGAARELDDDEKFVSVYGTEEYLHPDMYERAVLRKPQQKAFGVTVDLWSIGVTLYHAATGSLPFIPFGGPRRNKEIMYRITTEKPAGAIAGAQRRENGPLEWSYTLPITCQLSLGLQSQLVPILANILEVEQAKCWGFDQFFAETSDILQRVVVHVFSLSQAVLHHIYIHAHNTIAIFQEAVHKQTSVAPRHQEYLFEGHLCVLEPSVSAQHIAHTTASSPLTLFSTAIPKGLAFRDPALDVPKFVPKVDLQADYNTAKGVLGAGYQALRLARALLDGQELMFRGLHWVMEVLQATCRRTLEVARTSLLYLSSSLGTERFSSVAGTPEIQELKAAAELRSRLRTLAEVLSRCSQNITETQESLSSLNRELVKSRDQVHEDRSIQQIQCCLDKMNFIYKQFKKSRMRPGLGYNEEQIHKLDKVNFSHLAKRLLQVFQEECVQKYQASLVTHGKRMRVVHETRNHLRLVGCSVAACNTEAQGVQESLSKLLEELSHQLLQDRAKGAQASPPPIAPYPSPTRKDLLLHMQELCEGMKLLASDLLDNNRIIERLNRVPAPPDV
# [2] = target: T2, Serine/threonine-protein kinase Nek1 (Homo sapiens) (UniProt Q96PY6); details: at 0.1 µM
# T2 sequence (whole entry): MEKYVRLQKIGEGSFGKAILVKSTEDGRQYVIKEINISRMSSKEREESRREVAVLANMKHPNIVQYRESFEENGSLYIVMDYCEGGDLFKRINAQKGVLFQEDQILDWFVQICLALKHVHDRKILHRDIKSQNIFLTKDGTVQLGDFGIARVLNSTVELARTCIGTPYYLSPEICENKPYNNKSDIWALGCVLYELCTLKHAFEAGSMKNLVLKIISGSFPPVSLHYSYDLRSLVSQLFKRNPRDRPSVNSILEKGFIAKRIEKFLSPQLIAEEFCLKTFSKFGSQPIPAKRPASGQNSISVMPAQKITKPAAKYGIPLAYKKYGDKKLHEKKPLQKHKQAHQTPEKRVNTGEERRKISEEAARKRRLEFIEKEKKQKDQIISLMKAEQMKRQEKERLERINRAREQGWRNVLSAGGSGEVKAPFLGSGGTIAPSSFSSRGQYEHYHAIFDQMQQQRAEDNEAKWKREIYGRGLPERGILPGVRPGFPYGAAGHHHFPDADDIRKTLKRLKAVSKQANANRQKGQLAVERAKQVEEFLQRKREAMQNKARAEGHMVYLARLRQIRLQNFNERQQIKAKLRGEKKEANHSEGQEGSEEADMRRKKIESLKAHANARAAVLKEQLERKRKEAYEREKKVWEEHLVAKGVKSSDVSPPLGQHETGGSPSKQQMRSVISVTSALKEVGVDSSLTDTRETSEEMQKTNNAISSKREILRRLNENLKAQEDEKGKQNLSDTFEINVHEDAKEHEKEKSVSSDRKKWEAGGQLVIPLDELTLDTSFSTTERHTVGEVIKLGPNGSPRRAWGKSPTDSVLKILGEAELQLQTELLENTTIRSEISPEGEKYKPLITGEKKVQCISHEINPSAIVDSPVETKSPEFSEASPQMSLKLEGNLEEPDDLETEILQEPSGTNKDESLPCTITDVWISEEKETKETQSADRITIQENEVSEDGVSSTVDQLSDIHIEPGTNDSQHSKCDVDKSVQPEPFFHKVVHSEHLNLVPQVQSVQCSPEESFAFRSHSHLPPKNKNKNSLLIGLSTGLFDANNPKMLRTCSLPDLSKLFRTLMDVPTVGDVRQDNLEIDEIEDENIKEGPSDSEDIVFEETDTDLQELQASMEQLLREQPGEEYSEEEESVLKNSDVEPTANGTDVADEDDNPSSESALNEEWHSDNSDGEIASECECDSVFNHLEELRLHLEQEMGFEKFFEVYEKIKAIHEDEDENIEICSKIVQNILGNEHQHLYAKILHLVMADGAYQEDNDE
# [3] = target: T2, Serine/threonine-protein kinase Nek1 (Homo sapiens); details: at 1 µM
# [4] = target: T3, Serine/threonine-protein kinase Nek2 (Homo sapiens) (UniProt P51955); details: at 0.1 µM
# T3 sequence (whole entry): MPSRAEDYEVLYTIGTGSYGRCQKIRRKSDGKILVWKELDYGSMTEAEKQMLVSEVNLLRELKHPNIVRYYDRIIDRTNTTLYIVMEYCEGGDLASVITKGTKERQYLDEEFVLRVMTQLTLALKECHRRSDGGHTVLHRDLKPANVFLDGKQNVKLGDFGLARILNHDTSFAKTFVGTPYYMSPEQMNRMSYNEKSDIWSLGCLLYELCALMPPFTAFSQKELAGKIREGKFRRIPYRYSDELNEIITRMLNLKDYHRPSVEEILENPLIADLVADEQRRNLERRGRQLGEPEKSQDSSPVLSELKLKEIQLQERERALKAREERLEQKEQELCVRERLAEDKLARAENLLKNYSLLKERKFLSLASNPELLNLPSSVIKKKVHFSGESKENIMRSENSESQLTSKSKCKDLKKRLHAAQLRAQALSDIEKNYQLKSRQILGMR
# [5] = target: T3, Serine/threonine-protein kinase Nek2 (Homo sapiens); details: at 1 µM
# [6] = target: Serine/threonine-protein kinase Nek6 (Homo sapiens) (UniProt Q9HC98); details: at 0.1 µM
# Chain of Serine/threonine-protein kinase Nek6 (Homo sapiens) (Q9HC98 whole entry): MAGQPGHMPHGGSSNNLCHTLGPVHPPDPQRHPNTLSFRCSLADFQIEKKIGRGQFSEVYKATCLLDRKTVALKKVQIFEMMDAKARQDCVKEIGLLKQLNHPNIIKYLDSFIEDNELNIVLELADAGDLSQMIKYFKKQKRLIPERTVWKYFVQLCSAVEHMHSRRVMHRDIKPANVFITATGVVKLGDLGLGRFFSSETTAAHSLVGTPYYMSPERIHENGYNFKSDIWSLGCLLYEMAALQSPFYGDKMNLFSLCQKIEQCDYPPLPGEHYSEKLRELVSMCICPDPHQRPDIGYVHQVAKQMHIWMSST
# [7] = target: Serine/threonine-protein kinase Nek6 (Homo sapiens) (UniProt Q9HC98); details: at 1 µM
# [8] = target: Serine/threonine-protein kinase Nek7 (Homo sapiens) (UniProt Q8TDX7); details: at 0.1 µM
# Chain of Serine/threonine-protein kinase Nek7 (Homo sapiens) (Q8TDX7 whole entry, looked up): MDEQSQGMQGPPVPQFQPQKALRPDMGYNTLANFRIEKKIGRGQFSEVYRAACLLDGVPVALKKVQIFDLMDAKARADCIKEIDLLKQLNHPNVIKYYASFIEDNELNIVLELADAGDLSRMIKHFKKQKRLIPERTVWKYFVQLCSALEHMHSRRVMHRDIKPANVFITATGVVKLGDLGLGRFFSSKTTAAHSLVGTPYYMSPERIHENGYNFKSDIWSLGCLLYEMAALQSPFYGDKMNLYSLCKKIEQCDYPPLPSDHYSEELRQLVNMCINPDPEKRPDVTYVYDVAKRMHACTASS
# [9] = target: Serine/threonine-protein kinase Nek7 (Homo sapiens) (UniProt Q8TDX7); details: at 1 µM
# [10] = target: T4, Serine/threonine-protein kinase Nek9 (Homo sapiens) (UniProt Q8TD19); details: at 0.1 µM;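 also: reported value is the mean percent inhibition of NEK9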
# T4 sequence (whole entry): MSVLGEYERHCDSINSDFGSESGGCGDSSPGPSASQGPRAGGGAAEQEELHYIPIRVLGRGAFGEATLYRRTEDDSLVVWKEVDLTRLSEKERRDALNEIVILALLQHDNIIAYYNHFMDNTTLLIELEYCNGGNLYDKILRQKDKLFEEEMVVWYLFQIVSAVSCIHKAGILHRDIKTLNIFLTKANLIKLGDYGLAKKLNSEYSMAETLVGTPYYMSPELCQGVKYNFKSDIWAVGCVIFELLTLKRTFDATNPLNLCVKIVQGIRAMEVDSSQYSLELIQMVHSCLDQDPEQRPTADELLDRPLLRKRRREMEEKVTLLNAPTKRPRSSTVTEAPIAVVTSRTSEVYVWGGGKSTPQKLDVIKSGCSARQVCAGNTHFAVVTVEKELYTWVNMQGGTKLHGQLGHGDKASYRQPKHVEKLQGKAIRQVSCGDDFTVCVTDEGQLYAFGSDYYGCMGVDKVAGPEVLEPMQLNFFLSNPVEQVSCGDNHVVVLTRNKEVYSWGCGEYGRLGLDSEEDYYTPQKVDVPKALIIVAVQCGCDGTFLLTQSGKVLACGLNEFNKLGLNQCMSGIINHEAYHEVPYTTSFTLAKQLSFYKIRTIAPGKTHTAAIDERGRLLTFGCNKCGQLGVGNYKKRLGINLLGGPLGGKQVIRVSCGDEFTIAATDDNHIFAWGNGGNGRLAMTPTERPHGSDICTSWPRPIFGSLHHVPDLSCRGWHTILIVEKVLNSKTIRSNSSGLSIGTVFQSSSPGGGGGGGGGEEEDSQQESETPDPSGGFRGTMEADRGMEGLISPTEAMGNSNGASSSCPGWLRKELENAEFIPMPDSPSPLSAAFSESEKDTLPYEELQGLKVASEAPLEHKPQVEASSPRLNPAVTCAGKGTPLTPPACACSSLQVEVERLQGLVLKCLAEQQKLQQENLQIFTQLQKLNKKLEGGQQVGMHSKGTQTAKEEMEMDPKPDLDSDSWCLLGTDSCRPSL
smiles,measurement,setting,value
COc1ccc2cc(-c3c(-c4ccncc4)nc(-c4ccc([S+](C)[O-])cc4C)n3C)ccc2c1 (stereo not given),inhibition,[1],-2.02%
same,inhibition,[2],0.36%
same,inhibition,[3],0.54%
same,inhibition,[4],-0.64%
same,inhibition,[5],-0.11%
same,inhibition,[6],0.58%
same,inhibition,[7],1.1%
same,inhibition,[8],2.37%
same,inhibition,[9],0.01%
same,inhibition,[10],3.4%
